Test systems include NCI-H23 lung; NCI-H226 lung; NCI-H322M lung; HOP-62 NSCLC; NCI-H460 lung; HOP-92 NSCLC; NCI-H522 lung; A549/ATCC NSCLC; 786-0 renal; COLO 205 colon; DU-145 prostate; K-562 leukemia; MALME-3M melanoma; MDA-MB-231 breast; RXF 393 renal; SF-268 CNS; SF-295 CNS; SF-539 CNS; UACC-257 melanoma; M14 melanoma.
Common to all, as to assay: NCI-60 one-dose screen, 48 h (100 = growth as untreated, 0 = no growth, -100 = all killed)
Conditions in all cases: 10 µM unless noted

Each structure is given as a SMILES string. This is part of a sample that, as a whole, favours compounds with a hit. Of some 83,000 tested, about 20% had one in any assay.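 Note: values are percent growth. 100 is the growth of untreated cells, values between 100 and 0 indicate rising inhibition; between -100 and 0 indicates cell death.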 Values without a mark were called inactive. Activity calls are given as the source filed them. Rule for the calls: active = growth percent below 10; inactive = the rest.

For the compound `CN1CCN(Cc2ccc(NC(=O)c3cncc(C#Cc4ccc(N)nc4)c3)cc2C(F)(F)F)CC1`, the growth is 17.4% with NCI-H23 lung; -47.3% (active) in the experiment with NCI-H226 lung; 25.9% with NCI-H322M lung; 8.59% (active) in the experiment with HOP-62 NSCLC; 6.66% (active) with NCI-H460 lung; -25.5% (active) with HOP-92 NSCLC. Besides, the growth with NCI-H522 lung was 23.1%; in the experiment on A549/ATCC NSCLC it was 16.2%; with 786-0 renal, 21.6%; with COLO 205 colon it was -20.4% (active); in the experiment with DU-145 prostate, 21.4%; in the experiment on K-562 leukemia, 1.27% (active). Also, the growth in the experiment on MALME-3M melanoma was -70.3% (active); in the experiment with MDA-MB-231 breast it was -46.3% (active); in the experiment with RXF 393 renal, -6.03% (active); with SF-268 CNS, 15.8%; with SF-295 CNS, 11.5%; with SF-539 CNS, -39.8% (active). The growth in the experiment with UACC-257 melanoma is 11.8%; with M14 melanoma it was -37% (active).
As to `F`, the growth in the experiment with NCI-H23 lung is 41.1% [6.87 mM]; with NCI-H226 lung it was 90.6% [6.87 mM]; with NCI-H322M lung it was 46.4% [6.87 mM]; with HOP-62 NSCLC, 10.7% [6.87 mM]; in the experiment on NCI-H460 lung, 45.1% [6.87 mM]; with HOP-92 NSCLC it was -5.03% [6.87 mM] (active). Further, the growth in the experiment with NCI-H522 lung was 56.8% [6.87 mM]; with A549/ATCC NSCLC, 18% [6.87 mM]; in the experiment with 786-0 renal, -1.01% [6.87 mM] (active); with COLO 205 colon it was 40.3% [6.87 mM]; in the experiment with DU-145 prostate, 49.5% [6.87 mM]; in the experiment on K-562 leukemia, 60.9% [6.87 mM]. Moreover, the growth is -28.9% [6.87 mM] (active) in the experiment on MALME-3M melanoma; 5.12% [6.87 mM] (active) in the experiment on MDA-MB-231 breast; 23.9% [6.87 mM] with RXF 393 renal; 40.9% [6.87 mM] with SF-268 CNS; 2.46% [6.87 mM] (active) with SF-295 CNS; -13% [6.87 mM] (active) in the experiment with SF-539 CNS. Moreover, the figures for the growth with UACC-257 melanoma and in the experiment with M14 melanoma were 0.483% [6.87 mM] (active) and -23.4% [6.87 mM] (active), respectively.
As for `COc1ccc(C2=NN(C=O)C(c3ccc(OS(=O)(=O)c4ccc(C)cc4)c(OC)c3)C2)cc1` (stereo not given), the growth in the experiment on NCI-H23 lung is 37.8%; in the experiment with NCI-H226 lung it was 67.4%; with NCI-H322M lung it was 99.9%; with HOP-62 NSCLC it was 61.3%; in the experiment with NCI-H460 lung, 62.8%; with HOP-92 NSCLC, 32.8%. Besides, the growth is 21.3% in the experiment with NCI-H522 lung; 42.6% in the experiment with A549/ATCC NSCLC; 78.1% in the experiment on 786-0 renal; 63.3% in the experiment with COLO 205 colon; 72.8% in the experiment on DU-145 prostate; 16% in the experiment with K-562 leukemia. For the same compound, the growth in the experiment with MALME-3M melanoma is 45.9%; with MDA-MB-231 breast, 56.4%; in the experiment with RXF 393 renal, 82.7%; in the experiment on SF-268 CNS, 68.7%; in the experiment on SF-295 CNS it was 41.6%; with SF-539 CNS it was 66.9%. The growth is 42.9% with UACC-257 melanoma and 58.8% with M14 melanoma.
Turning to `COc1ccc(-c2cn(-c3cccc(C(=O)/C=C/c4ccc(O)c(OC)c4)c3)c(=O)[nH]2)cc1`, the growth in the experiment with NCI-H23 lung was 62.5%; in the experiment with NCI-H226 lung, 93.6%; in the experiment on NCI-H322M lung it was 64.8%; in the experiment on HOP-62 NSCLC, 113%; with NCI-H460 lung, 31.7%; in the experiment with HOP-92 NSCLC, 22.6%. In addition, the growth is -4.38% (active) with NCI-H522 lung; 31.5% with A549/ATCC NSCLC; 34.5% with 786-0 renal; 105% with COLO 205 colon; 6.8% (active) in the experiment with DU-145 prostate; 25.7% in the experiment on K-562 leukemia. The growth with MALME-3M melanoma was 72.5%; with MDA-MB-231 breast, 38.9%; with RXF 393 renal, -60.9% (active); with SF-268 CNS, 19.1%; with SF-295 CNS it was 15.2%; with SF-539 CNS, 10.5%. For the same compound, the growth in the experiment on UACC-257 melanoma was 40.3%; in the experiment on M14 melanoma, 51%.
For the compound `FC(F)(F)c1ccc(/C=N/Nc2nnc3n2N=C(c2ccc(Cl)cc2)CS3)cc1`, the growth with NCI-H23 lung was 64.8%; with NCI-H226 lung, 20.7%; with NCI-H322M lung it was 60.9%; in the experiment with HOP-62 NSCLC it was 16.4%; with NCI-H460 lung it was 43.9%; in the experiment with HOP-92 NSCLC, 3.52% (active). Also, the growth is 58.1% with NCI-H522 lung; 51.7% in the experiment with A549/ATCC NSCLC; 27.6% in the experiment with 786-0 renal; 89.3% with COLO 205 colon; 53.7% in the experiment on DU-145 prostate; 80.9% with K-562 leukemia. Further, the growth with MALME-3M melanoma was 16.3%; in the experiment on MDA-MB-231 breast, 56.2%; in the experiment on RXF 393 renal, 3.04% (active); in the experiment on SF-268 CNS it was 36.8%; with SF-295 CNS, 47.6%; in the experiment with SF-539 CNS it was 54.8%. Moreover, the values for the growth with UACC-257 melanoma and with M14 melanoma were 46.9% and 74.4%, respectively.
As for `O=C(OCc1ccc2c(Br)cc(Br)c(O)c2n1)c1cc2ccccc2[nH]1`, the growth with NCI-H23 lung was -27.4% (active); with NCI-H226 lung it was -66.5% (active); in the experiment with NCI-H322M lung, 51.6%; in the experiment with HOP-62 NSCLC it was 13.7%; with NCI-H460 lung it was -38.7% (active); in the experiment with HOP-92 NSCLC, -66.4% (active). The growth in the experiment on NCI-H522 lung is -74.2% (active); in the experiment with A549/ATCC NSCLC it was 14.5%; in the experiment on 786-0 renal, -78.2% (active); in the experiment with COLO 205 colon it was -74% (active); with DU-145 prostate, -91.6% (active); in the experiment on K-562 leukemia, 1.14% (active). For the same compound, the growth in the experiment with MALME-3M melanoma is -85.5% (active); in the experiment with MDA-MB-231 breast, -81.9% (active); with RXF 393 renal, -91.4% (active); with SF-268 CNS it was -51.5% (active); in the experiment with SF-295 CNS it was 68.5%; in the experiment on SF-539 CNS, -96.3% (active). Also, the growth in the experiment with UACC-257 melanoma was -64.6% (active); in the experiment on M14 melanoma, -64.7% (active).
Consider `CC(=O)OC1Oc2cc(C)c(C)cc2-c2oc(=O)c(-c3cc4ccccc4oc3=O)cc21` (stereo not given), for which the growth in the experiment on NCI-H23 lung is 85.6%; in the experiment with NCI-H226 lung it was 124%; in the experiment on NCI-H322M lung, 126%; with HOP-62 NSCLC, 109%; with NCI-H460 lung it was 108%; in the experiment on HOP-92 NSCLC, 88.3%. Besides, the growth is 82.9% with NCI-H522 lung; 113% in the experiment on A549/ATCC NSCLC; 79.7% in the experiment with 786-0 renal; 121% in the experiment with COLO 205 colon; 89.7% in the experiment on DU-145 prostate; 106% with K-562 leukemia. The growth is 107% with MALME-3M melanoma; 92.4% in the experiment on MDA-MB-231 breast; -1.16% (active) with RXF 393 renal; 61.3% in the experiment on SF-268 CNS; 76% with SF-295 CNS; 88.4% in the experiment with SF-539 CNS. The growth with UACC-257 melanoma was 117%; with M14 melanoma, 96.3%.

For the origin of these results see PubChem BioAssay (NCI).
